# The full ranking holds about 25,000 sequences; the median of “ln(normalized median fluorescence intensity)” is about 9.7, and the highest 2% start at about 11. This is one part of a sample in which the highest values are shown more often than they occur.
# Test system: PfAP2-HC AP2 domain (GST-tagged)
# Experiment: gcPBM binding intensity (ln(normalized median fluorescence intensity)); higher = stronger DNA binding
# Outline: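 GST-fused DNA-binding domains of P. falciparum, expressed in E. coli, were applied at about 25 μg on average for 1 h to an Agilent 4 × 180k array of primer-extended double-stranded 36-bp intergenic genomic probes and negative controls. Binding intensity is the highest Masliner-normalised natural-log median intensity across replicate spots of either probe orientation, measured with Alexa488 anti-GST antibody and a 488 nm scan.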
row,Sequence,gcPBM binding intensity (ln)
1,AAAGTTACATTCGACACACACATAACAACTAAATAA [CACACA_site3419],10.1
2,TACACGCTAAAATACACACACACACCCACATATATA [CACACA_site4153],10.6
3,TATATATATATACCAACACACATACATATATATATA [CACACA_site8530],9.99
4,CAGATAGACTTATATGCATGCATTCACCTGCCAACA [TGCATGCA_site158],9.66
5,TATTTATAGATATATACACACATATTTATATTTATA [CACACA_site6441],9.78
6,AATAGTACAAAAAAAAAAAAAAAAAAAAAAAAAAAA [CACACA_negctrl_site1376],8.9
7,AAAGGTGTATTTAATACACACGTGTCATTAAAATTG [CACACA_site4508],9.71
8,TATAAATAAAAACACACACACACATATATATATATA [CACACA_site2268],10.7
9,TTTTTTAAAGCCTGTTCATCATCCTTACCTATCAAC [GTGCAC_negctrl_site452],9.49
10,CAGAAATAGAGATACACACACACATATATTTATGTA [CACACA_site3968],11.3
11,TATATTTAAGTACATAAATAAGCCCATTTACATACA [CACACA_negctrl_site1224],9.37
12,ATTTAATACAAATACACACACAAATAAATACAGATA [CACACA_site5956],10.2
13,ATATTAAAAAAATATAAACACACAAAAAAAAAATAT [CACACA_site8283],9.91
14,AAAAAAAACATACATACACACACATAAATATATATA [CACACA_site8864],11.4
15,ATATTAAGTTTTATTACACACTCTCAATTTTTATTT [CACACA_site4206],9.87
16,TCATTTCACGGACACACACACACAATATATTTCCTT [CACACA_site6023],10.9
17,TATAACTTTTTTAATACACACAAATATTTATTTATA [CACACA_site7425],9.61
18,CAATTTGGTGTACAGGTGCACATGCCTCACGATAAA [GTGCAC_site9650],9.61
19,ATATTATATAAATACACACACACATGCATGCACATA [CACACA_site4236],11.2
20,AATATAAACACAAACACACACATATATATATATATA [CACACA_site4307],10.1
21,TTTTTTAATATTTATACATGCATGCCGATTACTATA [TGCATGCA_site26],9.87
22,ATTTGGCATAGACACACACACACACGCACGCACATA [CACACA_site6424],11.1
23,GCATCTCATTTGTGATGTACTATATTATCCGTTTTT [XGTACX_site7576],9.71

row,Sequence,gcPBM binding intensity (ln)
1,AATATTTATAAAGACACACAAACAAAAAGGATAAAA [CACACA_site2985],10.3
2,CTAAAATACGGACACACACACACATATATATATATA [CACACA_site6138],11.4
3,AAAAAAAAAAAAAAAACACACATATATCTATAATAT [CACACA_site6665],9.84
4,CATTTGCACCCGCACACACACATAAAAAGAAAAATA [CACACA_site4350],11.1
5,AAAAAAAAAAAACATACACACACATATATATATATA [CACACA_site8452],10.7
6,AAAATGAACAAACACACACACATATATATATATATA [CACACA_site2403],11.2
7,TATAGATACCTATACACACACACACGGACATATATA [CACACA_site7585],10.8
8,TATATATAACTTTATTGTACAAAATATTATGTATTC [XGTACX_site981],9.66
9,AATATATATATAAATAATATACCTATATATTTTTTG [XGTACX_negctrl_site407],9.61
10,CAATCAAAGAAACACACACACACCTAAACATAAAAG [CACACA_site2756],11.7
11,TTAAAAAAAAGACACACACACATACACATATTTATA [CACACA_site7535],11.2
12,CAACATTCGTATATCACACATTTGCATGTTGTCAAT [CACACA_site4470],9.78
13,TGACATAAATTTAATACACACACAAAGAAAAAAAAA [CACACA_site9354],10.2
14,AAAAAGAAAAAAAACACACACAAATATAAATAAATA [CACACA_site1183],10.2
15,AACATATACACGAACACACACACATATAAATAAATA [CACACA_site6380],10.4
16,AATCCTTACGAACACACACACACGAATAAATAAAAA [CACACA_site6363],10.8
17,CACACCCACCAACACACACACACACCCACCCATATA [CACACA_site366],11
18,AAAATCACAAGACACACACACACAAAAAAAAAAAAA [CACACA_site6791],11.5
19,TATATATATATATATACACACATATATATATTTATA [CACACA_site627],10.2
20,AATATAAGGATATATACACACATAAATACATACATA [CACACA_site7859],9.99
21,AAAAGAGAAATGGGCACACACACACCGATTATATAT [CACACA_site4942],11
22,TATATATAGAAACACACACACACATATATATATATA [CACACA_site4116],10.3
23,ACCTAAAAGGTATAATATATAAATAAAAAAAAAAAT [CACACA_negctrl_site134],9.72

row,Sequence,gcPBM binding intensity (ln)
1,TTAATACCCGGACACACACACACAAAATAAAATACA [CACACA_site4296],10.6
2,TATAATATTATACATAGTACACATCACACATCGCAA [XGTACX_site4650],9.99
3,TTTTAATGAAAACACACACACACATATATATATATA [CACACA_site5295],11.1
4,ATTATATATATCAGGTGTACGTAAAAAAAATGGACG [XGTACX_site1028],9.88
5,ACTAATATGTATATATATATATATATATATATATAT [CACACA_negctrl_site141],9.58
6,TTTTAAAGAAAATATTTTATCATTATTTTTTGTACT [CACACA_negctrl_site1648],9.57
7,GAAATATTTAGACACACACACAAACATATAAATATA [CACACA_site6980],11.1
8,ATATTAAACAGACACACACACATATATTTATTTATA [CACACA_site7564],10.4
9,TTCACTAATAAATACGCACACATATACAGATATATA [CACACA_site4887],9.94
10,TTATACGATAATATGACACACAATACAAAAATGTAA [CACACA_site1918],9.86
11,AAATATATTTTTTTTTGTACTCAAAAAGAAAAAAAA [XGTACX_site8540],9.05
12,ATATACAAAGGATTAACACACATATTATTATAGATA [CACACA_site6966],9.87
13,TAATTACCATATGGTACACACATATATATCTGTATA [CACACA_site5849],9.96
14,AACATACATAAACACACACACACACCCACACCCACA [CACACA_site8058],10.8
15,TATATATATATATATATATATATTTTTATTATATAT [XGTACX_negctrl_site89],9.89
16,CTATAATAATAAAGTGAACACACACCGATAATATAT [CACACA_site9377],10.1
17,TTATAAATGAATAAATGTACAAAATATATATATATA [XGTACX_site8829],9.66
18,TAAAAAAAAAAAAATACACACACACCGATATATATA [CACACA_site8498],10.7
19,ACCGTGGGAAGACACACACACACACCCACATATATA [CACACA_site333],11
20,CACAGACACCCATACACACACATACCCATATATATA [CACACA_site5023],10.3
21,TTTTTGTTACCTATTGTGCACTTCATATAAATTAAA,9.74
22,ACCATCCTTAATACTTATTTTTTCACAATTAAGTAA [GTGCAC_negctrl_site269],9.59
23,TATGTGCCAAGACACACACACATATTTATATTTATA [CACACA_site6360],10.2

row,Sequence,gcPBM binding intensity (ln)
1,TTTTTAGAAAGACATGCATGTAATAAAAATAAATAA [TGCATGCA_site685],9.82
2,CATATACATAAACACACACACACATAAATAAATATA [CACACA_site4864],10.6
3,TAAATAAATTTATACACACACACACGGATATAAATA [CACACA_site6532],10.6
4,AAACTATTCACTATAATACATTAGAAGTGAATAAAA [TGCATGCA_negctrl_site498],9.64
5,ATGATACATAAAGAATATAAAACATGAAATATAATA [CACACA_negctrl_site1461],9.79
6,TATATATACAGACACATACACACAAATAAAAAAACA [CACACA_site3413],10.3
7,TGTACGTTTTTTAACACACACACAAAAAAAAAAAAA [CACACA_site6006],9.84
8,TTTTATCACATTATTGCACACACATAAAGAAAAAAA [CACACA_site8922],9.98
9,TATAATTATATAAATTGTACATAAAAAGTTTTTACT [XGTACX_site3621],9.45
10,AACATACAGAAACACACACACACACCCACACCCACA [CACACA_site493],11.5
11,TAATAAACTTAAAAATGTACATATATTTATTATTAC [XGTACX_site4321],9.61
12,TATATACATAGACACCCACACACAAAAAAAAAAAAA [CACACA_site8186],10.2
13,AAGGCAAACAAACACACACACATATATACATATATA [CACACA_site2122],10.4
14,ATATATATGTATATAACATGCAACATTTAATAATAA [TGCATGCA_site1018],9.85
15,AATCACAACAGACACACACACAAAAAAAAAAAAAAA [CACACA_site1442],10.1
16,ATTAATTATATATATACACACACATACACCCAAATA [CACACA_site9126],10.3
17,AGCACAGACGGACACACACACATATATATATATATA [CACACA_site4341],10.8
18,ACGCACGAAATAAATACATGCATATTGTAAAAATTA [TGCATGCA_site310],9.48
19,TTTTATTATTTTTGTTGTACAGTATACTGTATGATT [XGTACX_site5359],9.69
20,TCATAGTATGGACACACACACACACCCATATATATA [CACACA_site5033],11.2
